The panel holds about 83,000 compounds, 20% with a hit somewhere; the sample as a whole holds those more often.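 The endpoint reported here, percent growth, reads 100 for growth as untreated, 0 for no net growth and -100 for all cells dead.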 The source made the active and inactive calls. The calls were made as follows: active = growth percent below 10; inactive = the rest.
system: HT29 colon; assay: NCI-60 one-dose screen, 48 h (100 = growth as untreated, 0 = no growth, -100 = all killed); settings: 10 µM

Structure (SMILES) | growth
Cc1ccc(C(=O)N2C/C(=C/c3ccc(F)cc3)C(=O)/C(=C/c3ccc(F)cc3)C2)cc1 | 74.1% (inactive)
COc1cc(NC(=O)CCSc2nc3ccc(C)cc3c(=O)n2Cc2ccccc2)cc(OC)c1OC | 78.9% (inactive)
O=C(Nc1cccc(-n2cc(-c3ccncc3)c(-c3cc(O)cc(Cl)c3)n2)c1)Nc1ccc(Cl)c(C(F)(F)F)c1 | 35.3% (inactive)
CCC(=O)N1C/C(=C/c2ccc(Br)cc2)C(=O)/C(=C/c2ccc(Br)cc2)C1 | -58.9% (active)
COc1cc(Cl)cc(-c2nn(-c3cccc(NC(=O)c4ccc(N5CCOCC5)c(C(F)(F)F)c4)c3)cc2-c2ccncc2)c1 | 21.2% (inactive)
O=C(C[P+](c1ccccc1)(c1ccccc1)c1ccccc1)C[P+](c1ccccc1)(c1ccccc1)c1ccccc1 | -77.3% (active)
Nc1ccn(C2CC(O)C(CO)O2)c(=O)n1 (stereo not drawn) | 110% (inactive)
COc1ccc(Nc2nc3ccc(NC(=O)NC4CCCCC4)cc3[nH]c2=O)cc1 | 106% (inactive)
CC1(C)CCC(=NNC(N)=S)CC1 | 95.1% (inactive)
CCOC(=O)C1(CC(C)C)CCOC1=O (stereo not drawn) | 104% (inactive)
N#Cc1cc(-c2cc3ccccc3o2)oc1N | 7.97% (active)
COc1ccc(-c2nc3ncccn3c2-c2nnc(-c3ccsc3C)o2)cc1 | 103% (inactive)
Oc1[nH]c2cc(Cl)ccc2c1/C=c1/ccc2c(c1)N=C(c1cc(F)cc(F)c1)N=2 | 3.28% (active)
CCCCCCCCCCCC[n+]1ccc(C(N)=O)cc1 | 5.01% (active)
COc1ccc2c(c1)O/C(=C\c1ncc([N+](=O)[O-])n1C)C2=O | -13.6% (active)
N#Cc1cccc(OCc2nc(N)nc(N)c2-c2ccc(Cl)c(Cl)c2)c1 | 9.63% (active)
Cc1cs/c(=N\NC(=O)c2cc(-c3cc4ccccc4o3)nn2-c2ccccc2)n1-c1ccccc1 | 93.6% (inactive)
CC1(C)OC2=C(CC1Br)C(=O)C(=O)c1ccccc12 (stereo not drawn) | -11.7% (active)
Cc1occc1-c1nnc(SCC(=O)c2ccc(NC(=O)CC(C)C)cc2)o1 | 113% (inactive)
CCN(CC)CCOc1nc2ccccc2c2c1-c1ccc(OC)cc1C2=O | -12.9% (active)

Structure (SMILES) | growth
COc1ccc(Nc2ncnc3c2c(SC)nn3-c2ccccc2)cc1 | 87.2% (inactive)
O=C(CC(C(=O)c1ccccc1)N1CCOCC1)c1ccccc1 (stereo not drawn) | 92.4% (inactive)
COc1cc(-c2cc(/C=C/C(=O)c3ccc(Cl)c(Cl)c3)[nH]n2)cc(OC)c1OC | 58.3% (inactive)
COc1ccc(-c2nc(-c3nc4ccc(OC)cc4[nH]3)cc3c2[nH]c2ccccc23)cc1 | 17.4% (inactive)
O=C(O)c1ccc(P(=O)(O)O)c([N+](=O)[O-])c1 | 101% (inactive)
COc1ccc2c(c1)O/C(=C\c1ccc([N+](=O)[O-])s1)C2=O | -12.3% (active)
COc1ccc2c(c1)sc1nc(-c3ccccc3)c(-c3cccnc3)n12 | 91.5% (inactive)
CCCCCC(=O)c1ccc(OCCCN2CCN(C(=O)OCC)CC2)cc1 | 102% (inactive)
CC(=O)n1c(-c2ccc(Cl)c(Cl)c2)cn(-c2ccc(Cl)cc2)c1=O | 12.8% (inactive)
C#Cc1ccc(-n2c(/C=C/c3ccc(O)cc3)nc3ncccc3c2=O)cc1 | 109% (inactive)
c1ccc(CNc2ncnc3scc(-c4cccs4)c23)nc1 | 91.2% (inactive)
O=C(Nc1ccncc1)C(=O)c1cn(S(=O)(=O)c2cccc3ccccc23)c2ccccc12 | 42.7% (inactive)
CCN(CC)Cc1cc(Nc2ccnc3cc(Cl)ccc23)ccc1OC | 33.7% (inactive)
O=C1Nc2ccc(Cl)cc2/C1=C\c1c(-c2ccc(Cl)cc2)nc2sc(C3CC3)nn12 | 61.8% (inactive)
Cc1cc(N(CCCNc2ccnc3cc(Cl)ccc23)Cc2ccc3c(c2)OCO3)nc(N2CCOCC2)n1 | 3.19% (active)
c1ccc(CO[C@H]2CO[C@H]3[C@@H]2OC[C@H]3OCc2ccccc2)cc1 | 107% (inactive)
Clc1cc2c(c(CSc3nc4ccccc4n4cccc34)c1)OCOC2 | 88.3% (inactive)
CCN(CC)CCOc1nc2ccc(OC)cc2c2c1-c1ccc(OC)cc1C2=O | -61.4% (active)
CCn1cc(C(=O)O)c(=O)c2cnc(N3CCCC3)nc21 | 111% (inactive)

system: SNB-75 CNS; assay: as above; settings: 10 µM

Structure (SMILES) | growth
Cc1ccc(C(=O)N2C/C(=C/c3ccc(F)cc3)C(=O)/C(=C/c3ccc(F)cc3)C2)cc1 | 59.7% (inactive)
COc1cc(NC(=O)CCSc2nc3ccc(C)cc3c(=O)n2Cc2ccccc2)cc(OC)c1OC | -13.9% (active)
O=C(Nc1cccc(-n2cc(-c3ccncc3)c(-c3cc(O)cc(Cl)c3)n2)c1)Nc1ccc(Cl)c(C(F)(F)F)c1 | 24.1% (inactive)
CCC(=O)N1C/C(=C/c2ccc(Br)cc2)C(=O)/C(=C/c2ccc(Br)cc2)C1 | 1.74% (active)
COc1cc(Cl)cc(-c2nn(-c3cccc(NC(=O)c4ccc(N5CCOCC5)c(C(F)(F)F)c4)c3)cc2-c2ccncc2)c1 | 34.9% (inactive)
O=C(C[P+](c1ccccc1)(c1ccccc1)c1ccccc1)C[P+](c1ccccc1)(c1ccccc1)c1ccccc1 | -22.6% (active)
Nc1ccn(C2CC(O)C(CO)O2)c(=O)n1 (stereo not drawn) | 97.5% (inactive)
COc1ccc(Nc2nc3ccc(NC(=O)NC4CCCCC4)cc3[nH]c2=O)cc1 | 82.6% (inactive)
CC1(C)CCC(=NNC(N)=S)CC1 | 88.2% (inactive)
CCOC(=O)C1(CC(C)C)CCOC1=O (stereo not drawn) | 86.8% (inactive)
N#Cc1cc(-c2cc3ccccc3o2)oc1N | 24.4% (inactive)
COc1ccc(-c2nc3ncccn3c2-c2nnc(-c3ccsc3C)o2)cc1 | 17.5% (inactive)
Oc1[nH]c2cc(Cl)ccc2c1/C=c1/ccc2c(c1)N=C(c1cc(F)cc(F)c1)N=2 | -21.5% (active)
CCCCCCCCCCCC[n+]1ccc(C(N)=O)cc1 | -4.25% (active)
COc1ccc2c(c1)O/C(=C\c1ncc([N+](=O)[O-])n1C)C2=O | 3.5% (active)
N#Cc1cccc(OCc2nc(N)nc(N)c2-c2ccc(Cl)c(Cl)c2)c1 | 51.7% (inactive)
Cc1cs/c(=N\NC(=O)c2cc(-c3cc4ccccc4o3)nn2-c2ccccc2)n1-c1ccccc1 | 89.7% (inactive)
CC1(C)OC2=C(CC1Br)C(=O)C(=O)c1ccccc12 (stereo not drawn) | 11.1% (inactive)
Cc1occc1-c1nnc(SCC(=O)c2ccc(NC(=O)CC(C)C)cc2)o1 | 111% (inactive)
CCN(CC)CCOc1nc2ccccc2c2c1-c1ccc(OC)cc1C2=O | 1.69% (active)

Structure (SMILES) | growth
COc1ccc(Nc2ncnc3c2c(SC)nn3-c2ccccc2)cc1 | 65.8% (inactive)
O=C(CC(C(=O)c1ccccc1)N1CCOCC1)c1ccccc1 (stereo not drawn) | 101% (inactive)
COc1cc(-c2cc(/C=C/C(=O)c3ccc(Cl)c(Cl)c3)[nH]n2)cc(OC)c1OC | 75.4% (inactive)
COc1ccc(-c2nc(-c3nc4ccc(OC)cc4[nH]3)cc3c2[nH]c2ccccc23)cc1 | 67.3% (inactive)
O=C(O)c1ccc(P(=O)(O)O)c([N+](=O)[O-])c1 | 87.1% (inactive)
COc1ccc2c(c1)O/C(=C\c1ccc([N+](=O)[O-])s1)C2=O | 55.5% (inactive)
COc1ccc2c(c1)sc1nc(-c3ccccc3)c(-c3cccnc3)n12 | 95.5% (inactive)
CCCCCC(=O)c1ccc(OCCCN2CCN(C(=O)OCC)CC2)cc1 | 102% (inactive)
CC(=O)n1c(-c2ccc(Cl)c(Cl)c2)cn(-c2ccc(Cl)cc2)c1=O | -0.456% (active)
C#Cc1ccc(-n2c(/C=C/c3ccc(O)cc3)nc3ncccc3c2=O)cc1 | -1.11% (active)
c1ccc(CNc2ncnc3scc(-c4cccs4)c23)nc1 | 64.6% (inactive)
O=C(Nc1ccncc1)C(=O)c1cn(S(=O)(=O)c2cccc3ccccc23)c2ccccc12 | 76.5% (inactive)
CCN(CC)Cc1cc(Nc2ccnc3cc(Cl)ccc23)ccc1OC | 86.8% (inactive)
O=C1Nc2ccc(Cl)cc2/C1=C\c1c(-c2ccc(Cl)cc2)nc2sc(C3CC3)nn12 | 11.3% (inactive)
Cc1cc(N(CCCNc2ccnc3cc(Cl)ccc23)Cc2ccc3c(c2)OCO3)nc(N2CCOCC2)n1 | 61.4% (inactive)
c1ccc(CO[C@H]2CO[C@H]3[C@@H]2OC[C@H]3OCc2ccccc2)cc1 | 111% (inactive)
Clc1cc2c(c(CSc3nc4ccccc4n4cccc34)c1)OCOC2 | 62% (inactive)
CCN(CC)CCOc1nc2ccc(OC)cc2c2c1-c1ccc(OC)cc1C2=O | -1.45% (active)
CCn1cc(C(=O)O)c(=O)c2cnc(N3CCCC3)nc21 | 88.1% (inactive)
